Experimental data taken from PubChem BioAssay (EPA / NIEHS).
Where “and” joins values, the source holds several entries; their conditions need not be identical. Equal entries are not always repeated. Some compounds were tested as several samples or in several runs, with calls that do not always agree. Calls of active or inactive are those of the source. Rule for the calls: active = hit-call score of the fitted dose curve at least 0.9, where 1 is the maximum; inactive = score below 0.9.

Experiments:
[1] = read-out: Matrix Metallopeptidase 1 (MMP1), MMP1 (gene 4312); experiment: BSK_BE3C_MMP1: BioMAP Diversity Plus: BE3C Assay for Matrix Metallopeptidase 1 (MMP1) Biomarker Activity (AID 2283024); settings: primary human bronchial epithelial cells; actives raise or lower the signal
Outline: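 ELISA measurement of MMP-1 after 24 h compound exposure of primary human bronchial epithelial cells. Changes in either direction fitted relative to DMSO; parallel SRB staining checked overt cytotoxicity.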

[2] = BSK_3C_Vis: BioMAP Diversity Plus: 3C Assay for Morphology Visualization (AID 2283025); settings: primary human endothelial cells (HUVEC);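 note: fitted both ways so gain or loss versus DMSO counts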;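 for AC50: light microscopy image of cell morphology used as background control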
Outline: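 Light-microscopy visualization of HUVEC cultures at 24 h post-treatment, with DMSO as baseline for bidirectional fitting.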

[3] = read-out: Pselectin, SELP (gene 6403); experiment: BSK_4H_Pselectin: BioMAP Diversity Plus: 4H Assay for Pselectin Biomarker Activity (AID 2283026); settings: primary human endothelial cells (HUVEC); actives raise or lower the signal
Outline: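 ELISA of surface P-selectin on HUVEC, 24 h after dosing, with parallel SRB staining (0.1% after 10% TCA fixation, 560 nm) for overt cytotoxicity. Activity fitted in both directions relative to DMSO.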

[4] = BSK_4H_SRB: Viability Assessment in the BioMAP Diversity Plus: 4H Assay (AID 2283027); settings: primary human endothelial cells (HUVEC);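 note: cells exposed to compound for 24 h before staining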;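 for AC50: curves fitted both ways versus DMSO so AC50 may be loss or gain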
Outline: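 Cytotoxicity readout: sulforhodamine B (0.1%) staining of total protein after 10% TCA fixation, measured at 560 nm in human umbilical vein endothelium at 24 h. DMSO set the baseline; fitting was bidirectional.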

[5] = BSK_BE3C_SRB: Viability Assessment in the BioMAP Diversity Plus: BE3C Assay (AID 2283028); settings: primary human bronchial epithelial cells;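 for AC50: fitted both ways so AC50 may mark signal gain or loss versus DMSO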
Outline: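 Overt cytotoxicity was assessed as total protein in confluent human primary bronchial epithelial cultures 24 h after chemical addition, using 0.1% sulforhodamine B staining read at 560 nm.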

[6] = read-out: Thrombomodulin, THBD (gene 7056); experiment: BSK_3C_Thrombomodulin: BioMAP Diversity Plus: 3C Assay for Thrombomodulin Biomarker Activity (AID 2283029); settings: primary human endothelial cells (HUVEC); actives raise or lower the signal
Outline: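 ELISA measurement of thrombomodulin on HUVEC surface 24 h after chemical dosing; activity fitted in both directions relative to DMSO vehicle.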

[7] = read-out: Urokinase-type plasminogen activator receptor (uPAR), PLAUR (gene 5329); experiment: BSK_4H_uPAR: BioMAP Diversity Plus: 4H Assay for Urokinase-type plasminogen activator receptor (uPAR) Biomarker Activity (AID 2283030); settings: primary human endothelial cells (HUVEC); actives raise or lower the signal
Outline: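 Chemicals are dosed onto human vascular endothelial primary cells (umbilical vein). After 24 h, uPAR is read by ELISA. Gain or loss of signal is fitted relative to DMSO.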

[8] = read-out: Vascular endothelial growth factor receptor 2 (Homo sapiens) (UniProt P35968); experiment: BSK_4H_VEGFRII: BioMAP Diversity Plus: 4H Assay for Vascular endothelial growth factor receptor 2 (VEGFR2) Biomarker Activity (AID 2283031); settings: primary human endothelial cells (HUVEC); actives raise or lower the signal;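 for AC50: cell-surface VEGFR2 protein level quantified by ELISA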
Outline: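 VEGFRII levels on human vascular endothelial primary cells were determined by ELISA at 24 hours post-dosing, with gain- or loss-of-signal fitted against DMSO controls.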

[9] = read-out: Human Leukocyte Antigen - DR isotype (HLADR), HLA-DRA (gene 3122); experiment: BSK_BE3C_HLADR: BioMAP Diversity Plus: BE3C Assay for Human Leukocyte Antigen - DR isotype (HLADR) Biomarker Activity (AID 2283032); settings: primary human bronchial epithelial cells; actives raise or lower the signal
Outline: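 Cell-surface HLA-DR ELISA readout at 24 h after dosing in the BE3C primary human lung bronchial epithelial system; gain or loss of signal against DMSO, with parallel sulforhodamine B staining of total protein for overt cytotoxicity.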

[10] = read-out: Vascular cell adhesion molecule 1 (VCAM1), VCAM1 (gene 7412); experiment: BSK_4H_VCAM1: BioMAP Diversity Plus: 4H Assay for Vascular cell adhesion molecule 1 (VCAM1) Biomarker Activity (AID 2283033); settings: primary human endothelial cells (HUVEC); actives raise or lower the signal
Outline: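 VCAM-1 ELISA read 24 h after chemical dosing of HUVEC in the BioMAP 4H system, with gain or loss of signal fitted relative to DMSO. Parallel SRB staining (560 nm) checked overt cytotoxicity.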

[11] = read-out: Interferon-gamma inducible Protein 10 (IP10), CXCL10 (gene 3627); experiment: BSK_BE3C_IP10: BioMAP Diversity Plus: BE3C Assay for Interferon-gamma inducible Protein 10 (IP10) Biomarker Activity (AID 2283034); settings: primary human bronchial epithelial cells; actives raise or lower the signal
Outline: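 IP-10 quantified by ELISA in human primary bronchial epithelial cell cultures at 24 hours post-dosing. Gain or loss of signal fitted relative to DMSO; parallel SRB staining assessed overt cytotoxicity.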

[12] = read-out: Monokine induced gamma interferon (MIG), CXCL9 (gene 4283); experiment: BSK_BE3C_MIG: BioMAP Diversity Plus: BE3C Assay for Monokine induced gamma interferon (MIG) Biomarker Activity (AID 2283035); settings: primary human bronchial epithelial cells; actives raise or lower the signal
Outline: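 hu bronchial epithelial 1° cells, 24 h cpd; MIG by ELISA; bidirectional fit, DMSO = baseline.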

[13] = read-out: Transforming growth factor beta 1 (TGFb1), TGFB1 (gene 7040); experiment: BSK_BE3C_TGFb1: BioMAP Diversity Plus: BE3C Assay for Transforming growth factor beta 1 (TGFb1) Biomarker Activity (AID 2283036); settings: primary human bronchial epithelial cells; actives raise or lower the signal
Outline: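 ELISA readout of TGF-b1 from human lung bronchial epithelial primary cells, taken 24 h post-treatment. Gain or loss of signal fitted relative to DMSO baseline, with parallel SRB staining for overt cytotoxicity.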

[14] = read-out: Plasminogen activator inhibitor-1 (PAI1), SERPINE1 (gene 5054); experiment: BSK_BE3C_PAI1: BioMAP Diversity Plus: BE3C Assay for Plasminogen activator inhibitor-1 (PAI1) Biomarker Activity (AID 2283037); settings: primary human bronchial epithelial cells; actives raise or lower the signal
Outline: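 PAI-1 was measured by ELISA in human primary bronchial epithelial cultures 24 h after chemical dosing, with cytotoxicity checked by SRB total-protein staining in parallel cultures. Activity was fitted in both directions relative to DMSO.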

[15] = read-out: urokinase plasminogen activator (uPA), PLAU (gene 5328); experiment: BSK_BE3C_uPA: BioMAP Diversity Plus: BE3C Assay for urokinase plasminogen activator (uPA) Biomarker Activity (AID 2283038); settings: primary human bronchial epithelial cells; actives raise or lower the signal
Outline: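 Measured by ELISA: uPA from human primary bronchial epithelial cells 24 h after chemical treatment. Values derive from bidirectional curve fitting with DMSO serving as negative control. Total protein by SRB staining in parallel wells flagged overt cytotoxicity.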

[16] = read-out: Urokinase-type plasminogen activator receptor (uPAR), PLAUR (gene 5329); experiment: BSK_BE3C_uPAR: BioMAP Diversity Plus: BE3C Assay for Urokinase-type plasminogen activator receptor (uPAR) Biomarker Activity (AID 2283039); settings: primary human bronchial epithelial cells; actives raise or lower the signal
Outline: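 uPAR levels were measured by ELISA after 24 h compound treatment of primary human bronchial epithelial cells, fitted in both directions relative to DMSO. Parallel SRB staining served as the cytotoxicity read-out.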

[17] = read-out: Interleukin-6 (IL6), IL6 (gene 3569); experiment: BSK_CASM3C_IL6: BioMAP Diversity Plus: CASM3C Assay for Interleukin-6 (IL6) Biomarker Activity for (AID 2283040); settings: primary human coronary artery smooth muscle cells; actives raise or lower the signal
[18] = read-out: Tissue plasminogen activator (tPA), PLAT (gene 5327); experiment: BSK_BE3C_tPA: BioMAP Diversity Plus: BE3C Assay for Tissue plasminogen activator (tPA) Biomarker Activity (AID 2283041); settings: primary human bronchial epithelial cells; actives raise or lower the signal
Outline: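 tPA measured by ELISA 24 h after dosing human primary bronchial epithelial cells (BE3C system). Changes in either direction were fitted against DMSO. Parallel cultures were stained with SRB to flag overt cytotoxicity.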

[19] = read-out: Interleukin-8 (IL8), CXCL8 (gene 3576); experiment: BSK_CASM3C_IL8: BioMAP Diversity Plus: CASM3C Assay for Interleukin-8 (IL8) Biomarker Activity (AID 2283042); settings: primary human coronary artery smooth muscle cells; actives raise or lower the signal;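 note: IL-8 protein level quantified by ELISA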
[20] = read-out: Human Leukocyte Antigen - DR isotype (HLADR), HLA-DRA (gene 3122); experiment: BSK_CASM3C_HLADR: BioMAP Diversity Plus: CASM3C Assay for Human Leukocyte Antigen - DR isotype (HLADR) Biomarker Activity (AID 2283043); settings: primary human coronary artery smooth muscle cells; actives raise or lower the signal;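 note: cell-surface HLA-DR protein level quantified by ELISA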

Measured: AC50

Cn1cc(-c2ccccc2)c(=O)c(-c2cccc(C(F)(F)F)c2)c1
inactive: all assays above

Nc1cc(Cl)cc(C(=O)O)c1Cl
not listed: [13]
inactive: all other assays above

Cc1cccc(N)c1N
active: [10] 13.6 µM
not listed: [13]
inactive: all other assays above

[As]#[In]
inactive: all assays above

CCCCCCCCn1sccc1=O
inactive: [8]
active: [1] 15.1 µM | [2] 12.9 µM | [3] 8.69 µM | [4] 21 µM | [5] 12.8 µM | [6] 5.76 µM | [7] 10.5 µM | [9] 7.16 µM | [10] 9.24 µM | [11] 9.14 µM | [12] 13.6 µM | [13] 5.55 µM | [14] 7.33 µM | [15] 9.51 µM | [16] 12.9 µM | [17] 28.3 µM | [18] 6.84 µM | [19] 14.3 µM | [20] 4.85 µM

CCOC(=O)[C@]1(c2ccccc2)Oc2ccccc2[C@@H]1N
active: [2] 39 µM | [7] 10.3 µM | [9] 20 µM | [10] 7.44 µM | [20] 31 µM
inactive: all other assays above

c1ccc(NNc2ccccc2)cc1
inactive: all assays above

Clc1ccc(C(c2ccc(Cl)cc2)C(Cl)(Cl)Cl)cc1
active: [2] 37.3 µM | [3] 14.9 µM | [4] 30.5 µM | [7] 31 µM | [8] 25.8 µM | [10] 25.9 µM | [20] 31.4 µM
inactive: all other assays above

c1ccc2c(c1)oc1ccccc12
inactive: all assays above

OCCCl
inactive: all assays above

CCN(CC)N=O
inactive: all assays above

Cc1cc(N=Nc2ccccc2C)ccc1N
active: [2] 39 µM | [3] 29.1 µM | [4] 5.17 µM | [6] 3 µM | [7] 1.95 µM | [10] 33.1 µM | [14] 12 µM
not listed: [13]
inactive: all other assays above

N#CC(Br)(Br)C(N)=O
inactive: all assays above

O=C(N[C@H](c1ccccc1)[C@@H]1CN2CCC1CC2)c1c(Cl)ccc(C(F)(F)F)c1Cl
inactive: [3] | [4] | [8] | [10] | [17] | [19] | [20]
active: [1] 44.2 µM | [2] 14.5 µM | [5] 27.4 µM | [6] 29.7 µM | [7] 17.3 µM | [9] 39.7 µM | [11] 21.9 µM | [12] 49 µM | [13] 19.4 µM | [14] 29.7 µM | [15] 22.4 µM | [16] 34.5 µM | [18] 29.7 µM

c1ccc(C2CO2)cc1 (stereo unspecified)
inactive: all assays above

O=[N+]([O-])c1ccc(Oc2ccc(Cl)cc2Cl)cc1
active: [2] 39 µM | [9] 20 µM
inactive: all other assays above

CCCCOC(=O)c1ccccc1C(=O)OCc1ccccc1
inactive: all assays above

CCN(CC)CCO
inactive: all assays above

CO[C@@H]1[C@H](OC(=O)NC(=O)CCl)CC[C@]2(CO2)[C@H]1[C@@]1(C)O[C@@H]1CC=C(C)C
active: [3] 2.09 µM | [9] 7.85 µM | [10] 6.62 µM | [11] 9.12 µM | [14] 6.98 µM | [16] 5.83 µM | [18] 7.73 µM | [20] 8.37 µM
inactive: all other assays above

CCNS(=O)(=O)C(F)(F)C(F)(F)C(F)(F)C(F)(F)C(F)(F)C(F)(F)C(F)(F)C(F)(F)F
inactive: [1] | [3] | [4] | [5] | [6] | [7] | [8] | [12] | [15] | [16] | [17] | [18] | [19] | [20]
active: [1] 4.99 µM and 11.3 µM | [3] 30 µM and 43.4 µM | [4] 45.1 µM and 47.3 µM | [5] 49.7 µM and 50.3 µM | [9] 5.32 µM and 36.7 µM and 30 µM | [10] 19.3 µM and 16.9 µM and 25.2 µM | [11] 13.9 µM and 21.1 µM and 14 µM | [12] 44.4 µM and 29.5 µM | [13] 12 µM | [14] 19.3 µM and 4.88 µM and 4.37 µM | [15] 41.5 µM | [16] 21.2 µM and 30 µM | [18] 13 µM | [19] 17 µM | [20] 8.6 µM

CC(C)(C)OOC(C)(C)CCC(C)(C)OOC(C)(C)C
inactive: all assays above

Clc1ccc(Cl)c(Cl)c1
inactive: all assays above
